An excerpt weighted towards active compounds, which were near 0.67% of everything screened.
CaV13 FRET inh = Disruptors of the CACNA1D IQ motif to Ca2+-dependent inactivation inhibitor domain association, primary screening, Förster resonance energy transfer in intact living … | HEK cells, CFP/YFP FRET ICDI-IQ, plate reader, 10 min; percent FRET-ratio fall versus neutral wells | inhibition, % at 12.3 µM | 340,000 compounds, 0.098% hits;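 active = mean replicate inhibition of at least 30% and at least 1% of replicates passing that level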
GC-B act = human GC-B receptor activators, primary screen, HEK293 GC-B cells, cGMP TR-FRET, EC30 CNP; activation, % at 10 µM; AID 1920062, 2024; 370,000 compounds, 0.11% hits; 0% at EC30 CNP, 100% saturating CNP; Atrial natriuretic peptide receptor 2 (Homo sapiens), P20594;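 active = activation at 10 µM reaching about 35% in either raw or pattern-adjusted values, limit read from the data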
GC-A act = GC-A stimulated cGMP production enhancers – HEK293 GC-A cells, cGMP TR-FRET, EC30 ANP, primary screen | Atrial natriuretic peptide receptor 1 (Homo sapiens), P16066 | AID 1671463, 2021 | activation, % at 10 µM | 0% at EC30 ANP, 100% saturating ANP | 370,000 compounds, 0.14% hits; in the data active = activation above about 40%
Target sequence (P16066 whole entry, looked up): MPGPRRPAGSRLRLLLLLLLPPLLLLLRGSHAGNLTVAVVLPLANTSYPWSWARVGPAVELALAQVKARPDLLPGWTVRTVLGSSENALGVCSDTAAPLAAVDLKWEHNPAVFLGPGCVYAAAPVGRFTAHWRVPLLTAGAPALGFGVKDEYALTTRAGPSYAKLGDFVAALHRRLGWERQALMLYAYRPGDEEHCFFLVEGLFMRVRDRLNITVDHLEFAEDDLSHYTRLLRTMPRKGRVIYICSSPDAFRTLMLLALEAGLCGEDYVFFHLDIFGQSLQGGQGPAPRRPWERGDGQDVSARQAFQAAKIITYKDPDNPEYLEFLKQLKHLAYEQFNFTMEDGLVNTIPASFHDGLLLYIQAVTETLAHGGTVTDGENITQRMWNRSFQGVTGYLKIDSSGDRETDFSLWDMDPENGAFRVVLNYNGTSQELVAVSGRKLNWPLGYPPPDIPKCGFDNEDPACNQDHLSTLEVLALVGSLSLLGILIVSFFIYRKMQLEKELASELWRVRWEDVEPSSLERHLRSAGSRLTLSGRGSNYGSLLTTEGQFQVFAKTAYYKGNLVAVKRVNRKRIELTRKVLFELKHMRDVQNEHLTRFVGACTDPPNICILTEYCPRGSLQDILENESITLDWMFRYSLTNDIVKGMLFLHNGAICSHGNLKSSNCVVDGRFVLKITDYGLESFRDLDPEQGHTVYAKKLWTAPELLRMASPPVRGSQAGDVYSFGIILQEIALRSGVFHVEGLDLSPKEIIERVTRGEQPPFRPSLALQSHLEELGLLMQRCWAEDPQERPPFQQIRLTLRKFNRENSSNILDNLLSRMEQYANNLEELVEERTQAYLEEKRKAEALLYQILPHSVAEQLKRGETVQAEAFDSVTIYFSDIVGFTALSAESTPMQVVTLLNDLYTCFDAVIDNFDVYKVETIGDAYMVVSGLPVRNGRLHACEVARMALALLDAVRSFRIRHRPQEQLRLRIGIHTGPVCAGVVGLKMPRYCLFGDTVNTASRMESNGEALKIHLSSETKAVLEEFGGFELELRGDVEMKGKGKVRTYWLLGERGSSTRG
Rin1 Abl inh = inhibitors of Rin1-Abl protein binding, primary screen, biochemical, TR-FRET | Tyrosine-protein kinase ABL1 (Homo sapiens) + Ras and Rab interactor 1 (Homo sapiens), … | inhibition, % at 7.35 µM | 360,000 compounds, 0.4% hits | AID 588664, 2011; in the data active = inhibition above about 5%, passing the limit was not always enough
Each line names hits and unclear results; the compound was inactive in the other large screens.

CCCC1=C(C(=O)OCC)C(/C=C/c2ccccc2)n2ncnc2N1 (stereo not drawn)	GC-A act 45
COc1ccc(OC)c(N=c2oc3cc(O)ccc3cc2C(N)=O)c1	GC-A act 56
Cc1cc2c(C)cc(=O)oc2c2c1NCCC2	CaV13 FRET inh 33
O=C(NC1CCCC1)C1CCN(S(=O)(=O)N2CCCCC2)CC1	none
O=C(OC1CCOC1=O)c1cc(-c2cccs2)nc2ccccc12 (stereo not drawn)	GC-A act 51
Cc1ccc2nc3c(cc(C(=O)NCCN4CCOCC4)c(=N)n3CCCN3CCOCC3)c(=O)n2c1	none (no result: CaV13 FRET inh, GC-B act, GC-A act)
O=C1NC(Cc2ccc(O)cc2)c2nc3ccc(F)cc3c(=O)n2-c2cc3ccccc3cc21 (stereo not drawn)	GC-B act 65
Cn1cc(C(c2ccccc2OCC(=O)O)c2cn(C)c3ccccc23)c2ccccc21	CaV13 FRET inh 45
COc1ccc(Nc2c(-c3ccc(OC)cc3)nc3cnccn23)cc1	GC-B act 49.4, GC-A act 49.8
COC(=O)[C@]12CCCCC=C1N(Cc1ccc(OC)cc1)C(=O)[C@@H]2CC(=O)NCCC(C)C	none (no result: CaV13 FRET inh, Rin1 Abl inh)
CC1=C(C(=O)N2CCOCC2)C(c2ccc(-c3ccccc3)cc2)NC(=S)N1 (stereo not drawn)	GC-B act 69.7, GC-A act 79.5
C[C@@H](O)CC#Cc1ccc2oc(=O)c(-n3cc(-c4ccsc4)nn3)cc2c1	none
O=C(NCc1ccco1)c1ccc(COc2cc(Cl)ccc2Cl)cc1	GC-A act 40.7
Nn1c(SCc2ccc(Br)cc2)nnc1-c1n[nH]c2c1CCC2	none (no result: CaV13 FRET inh, Rin1 Abl inh)
COC1=C(OC)C(=O)C(Sc2ccc3ccccc3c2)=CC1=O	GC-A act 40.1
O=C1OCCC1Sc1nnnn1-c1ccc(Cl)cc1 (stereo not drawn)	GC-A act 65
COC(=O)c1ccc2nc(-c3ccco3)c(Cc3cccc(F)c3)n2c1	GC-B act 42
N#CCC[C@H]1CC[C@]2(CCCN(C(=O)c3ccc4ccccc4n3)C2)O1	none (no result: CaV13 FRET inh, Rin1 Abl inh)
COc1ccc(-n2c(SCC(=O)Nc3ccc(S(=O)(=O)Nc4nccs4)cc3)nnc2-c2ccco2)cc1	none (no result: CaV13 FRET inh, Rin1 Abl inh)
COc1cc(NC(=O)c2ccccc2)c(C)cc1NC(=O)CSc1nnc(COc2ccccc2)n1Cc1ccco1	none (no result: CaV13 FRET inh, Rin1 Abl inh)
C[C@@H]1COc2cc(N3CCCC3)ccc2S(=O)(=O)N1C	none (no result: CaV13 FRET inh, Rin1 Abl inh)
COc1ccc(NC(=O)c2cc(-c3ccncc3)nc3ccc(Br)cc23)cc1OC	Rin1 Abl inh 8.8
CC(=O)Nc1ccc(S(=O)(=O)N2CCN(c3nc(NC4CCCC4)c4ccccc4n3)CC2)cc1	Rin1 Abl inh 11.4 (no result: CaV13 FRET inh)
Clc1ccc([C@H]2OC[C@@]3(CNCC4CC4)CS[C@H](c4ccc(Cl)cc4)N23)cc1	none (no result: CaV13 FRET inh, Rin1 Abl inh)
COc1ccc(OC)c(CN2C(=O)c3ccnn3CC2(C)c2nnnn2C2CCCC2)c1 (stereo not drawn)	none (no result: CaV13 FRET inh, Rin1 Abl inh)
O=C(Nc1ccc2c(c1)Cc1ccccc1-2)NC1CCCCN(Cc2ccc(Cl)cc2)C1=O (stereo not drawn)	none (no result: CaV13 FRET inh, Rin1 Abl inh)
CCCn1cnc2c(=S)nc(N)[nH]c21	GC-B act 44.2, GC-A act 43.1
Cc1ccc(Nc2c(-c3ccccc3O)nc3ncccn23)cc1	GC-A act 53.9
CCN(CC)c1ccc2cc(C(N)=O)c(=N)oc2c1	none
CCN(CC)c1ccc(C(=C2C=CC(=[N+](CC)CC)C=C2)c2ccccc2)cc1	GC-B act 38.7
CN(C)CCNC(=O)c1ccc(COc2ccc(Cl)cc2Cl)cc1	GC-A act 47.1
CCc1ccc(-c2cc(C)no2)cc1S(=O)(=O)NCc1ccccc1OC	none
Cc1oc(/N=C/c2ccc(O)cc2O)c(C#N)c1C	CaV13 FRET inh active
COc1ccc(S(=O)(=O)NC(C)C(=O)NCc2cccnc2)cc1Cl (stereo not drawn)	none
[O-]/[N+](=C\c1ccccc1)c1ccccc1	none
O=[N+]([O-])c1nn(-c2ccc(Cl)cc2)n(O)c1=NCc1cccnc1	GC-A act 40.8
COCCNC(=S)N/N=C/c1ccc(-c2ccc([N+](=O)[O-])cc2)o1	CaV13 FRET inh active
CC1(C)Cc2c(C#N)c(SCC(=O)c3ccccc3)nc(N3CCOCC3)c2CO1	none
CCc1cccc(C)c1NC(=S)NCc1ccc2c(c1)cc(C)n2C	CaV13 FRET inh 57.1
CC(O)CN(CC(C)O)c1ccc2c(c1)Cc1cc([N+](=O)[O-])ccc1-2 (stereo not drawn)	GC-A act 45.2
CCc1nnc(NC(=O)c2ccc(-c3ccccc3F)o2)s1	CaV13 FRET inh 136
CN(C)c1ccc(O)c2c1CC1CC3[C@@H](N(C)C)C(=O)C(C(N)=O)=C(O)[C@]3(O)C(=O)C1=C2O (stereo partly drawn)	Rin1 Abl inh 15.8
COc1ccc(Nc2c3c(c(C#N)c4nc5ccccc5n24)CCC3)cc1	GC-A act 41
Cc1ccc(-n2c(SCC(=O)Nc3ccc(OCc4ccccc4)cc3)nnc2-c2ccccc2)cc1	none (no result: CaV13 FRET inh, Rin1 Abl inh)
Cc1nc2ccc(S(=O)(=O)NCC(=O)N(C)Cc3ccc(F)cc3)cc2s1	none (no result: CaV13 FRET inh, Rin1 Abl inh)
Cc1nc2ccccc2c(=O)n1/N=C/c1ccccc1O	none
O=C(c1cc(Br)cc(Br)c1)N1CCC(Oc2cccnc2)CC1	none (no result: CaV13 FRET inh, Rin1 Abl inh)
CCCCCCCCN1C(=O)[C@@H](CC(=O)NCCCN2CCCC2=O)C[C@@]2(C(=O)OC)C1=C[C@H](C(C)C)O[C@@H]2C1CC1	none (no result: CaV13 FRET inh, Rin1 Abl inh)
Cc1[nH]nc(-c2ccc(O)c(C)c2O)c1Oc1ccccc1	GC-A act 79.0
CC1(Cc2ccccc2C#N)C(=O)Nc2cc(-c3ccccc3Cl)ccc21 (stereo not drawn)	none
CC(C)C[C@@H](CO)N1Cc2nnn(Cc3ccccc3)c2-c2ccccc2S1(=O)=O	none (no result: CaV13 FRET inh, Rin1 Abl inh)
CN1C(=O)C[C@@](C#N)(C(=O)NCc2ccccc2)[C@H]1c1ccccc1	none (no result: CaV13 FRET inh, Rin1 Abl inh)
Cc1c(N=C2N=C(NC(=O)Nc3ccc(Cl)cc3)c3ccccc32)c(=O)n(-c2ccccc2)n1C	GC-A act 76
O=C(O)C1Nc2c(O)cccc2C2C=CCC12 (stereo not drawn)	Rin1 Abl inh 20.5
CC(C)CN1C(=O)C[C@@]2(C(=O)N(C)c3ccc(NS(=O)(=O)c4ccc(F)cc4)cc32)C1c1ccccc1 (stereo partly drawn)	none (no result: CaV13 FRET inh, Rin1 Abl inh)
CCn1cnc2c1c(=O)n(Cc1csc(-c3ccccc3)n1)c(=O)n2Cc1ccccc1	GC-B act 50.7
Cc1ccccc1-n1c(SCC(=O)c2cc(C)n(C)c2C)nnc1-c1cccnc1	none (no result: CaV13 FRET inh, GC-B act, GC-A act)
CCCNC(=O)c1cc(C2CCCCN2C(=O)c2ccc3ccccc3c2)on1 (stereo not drawn)	none
COC(=O)[C@]12C[C@H](CC(=O)NCc3cccc(C(F)(F)F)c3)C(=O)N(Cc3ccc(Cl)cc3Cl)C1=C[C@H](C(C)(C)C)O[C@@H]2C	none (no result: CaV13 FRET inh, Rin1 Abl inh)
CCCC1CCC2(CC1)CCC2OC(=S)Nc1ccc(N(C)C)cc1 (stereo not drawn)	none (no result: CaV13 FRET inh, Rin1 Abl inh)
O=C(Nc1ccc2c(c1)OCO2)OC1CC2CC1[C@H]1CCCCN1[C@H]2Cc1ccccc1 (stereo partly drawn)	none (no result: CaV13 FRET inh, Rin1 Abl inh)
COC(=O)[C@H](C(C)C)N1CCc2nnn(CC3CCCCC3)c2-c2cc(F)ccc2S1(=O)=O	none (no result: CaV13 FRET inh, Rin1 Abl inh)

High-throughput results as filed in PubChem.
